Measured values reported in PubChem BioAssay (EPA / NIEHS).
“And” between values parts separate entries of the source, which are not always exact repeats. Equal values may be shown once. Inconclusive results are not listed. Some structures have more than one record in an assay (separate samples or runs), and their calls can disagree. The source made the active and inactive calls. The calls were made as follows, unless noted: active = hit-call score of the fitted dose curve at least 0.9, where 1 is the maximum; inconclusive = response in the unintended direction; inactive = score below 0.9.

What was measured:
[1] = target: CCAAT/enhancer-binding protein beta (Homo sapiens) (UniProt P17676); assay: ATG_C_EBP_CIS: Attagene CIS-FACTORIAL HepG2 Assay for human CCAAT/Enhancer Binding Protein (C/EBP) beta (AID 2282927; active = hit-call score of the fitted dose curve at least 0.9, where 1 is the maximum; inactive = score below 0.9); conditions: HepG2 Attagene cis-factorial transcription factor reporter; actives raise or lower the signal
Chain of CCAAT/enhancer-binding protein beta (Homo sapiens) (P17676 whole entry, looked up, the tested form may be a part): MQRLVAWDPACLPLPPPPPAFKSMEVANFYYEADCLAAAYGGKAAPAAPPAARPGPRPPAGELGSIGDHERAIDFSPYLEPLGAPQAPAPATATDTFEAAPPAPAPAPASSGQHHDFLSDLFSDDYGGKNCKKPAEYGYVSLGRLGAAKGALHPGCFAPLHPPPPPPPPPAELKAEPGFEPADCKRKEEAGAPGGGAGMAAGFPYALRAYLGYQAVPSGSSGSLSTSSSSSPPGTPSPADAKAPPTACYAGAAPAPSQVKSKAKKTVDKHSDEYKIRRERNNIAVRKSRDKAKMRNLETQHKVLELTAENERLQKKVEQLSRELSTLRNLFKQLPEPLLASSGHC
Summary of the method: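 Chemical-treated HepG2 cells (24 h) bearing cis-regulated reporter constructs were processed for total RNA, then reverse transcription, PCR amplification, fluorescent primer extension and fragment analysis; gain- and loss-of-signal were fitted against DMSO.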

[2] = ATG_AP_2_CIS: Attagene CIS-FACTORIAL HepG2 Assay for human Activator Protein 2 (AP-2) (AID 2282932; active = hit-call score of the fitted dose curve at least 0.9, where 1 is the maximum; inactive = score below 0.9); conditions: HepG2 AP-2 cis-reporter, Attagene transcription factor profiling; actives raise or lower the signal
Summary of the method: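 Cells (HepG2) transfected with promoter-driven reporter constructs, treated 24 h. Total RNA reverse-transcribed, reporter cDNA PCR-amplified, FAM-labelled by primer extension, digested, resolved by capillary electrophoresis. Activity fitted both directions versus DMSO.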

[3] = ATG_BRE_CIS: Attagene CIS-FACTORIAL HepG2 Assay for human Bone Morphogenetic Protein (BMP) Response Element (BRE) (AID 2282933; active = hit-call score of the fitted dose curve at least 0.9, where 1 is the maximum; inactive = score below 0.9); conditions: HepG2 BMP response element reporter, Attagene transcription factor profiling; actives raise or lower the signal
Summary of the method: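 Fluorescence-labelled reporter cDNA fragments, separated by capillary electrophoresis, gave the signal for this component of a 52-readout multiplex. HepG2 cells were transfected, exposed to chemicals for 24 h, and compared with DMSO using bidirectional fitting.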

[4] = ATG_E_Box_CIS: Attagene CIS-FACTORIAL HepG2 Assay for human Enhancer Box (E-box) (AID 2282936; active = hit-call score of the fitted dose curve at least 0.9, where 1 is the maximum; inactive = score below 0.9); conditions: HepG2 E-box cis-reporter transcription, actives raise or lower the signal
Summary of the method: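 Endogenous transcription factor activity was sensed in human HepG2 liver cells through transfected cis-promoter reporter units. After 24 h of dosing, total RNA was reverse-transcribed and reporter cDNA resolved by capillary electrophoresis.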

[5] = TOX21_p53_BLA_p2_viability: Viability Assessment in the Tox21 HCT-116 p53 Agonism Beta-lactamase Assay, Phase 2 (AID 2283591);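 also: compound exposure lasted 16 h at 37 °C; actives lower the ATP signal meaning cytotoxicity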
Summary of the method: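 HCT-116 p53-bla cells (4000/well) rested 5 h at 37C, then received compounds in DMSO (217-fold dilution) for 16 h at 37C, 5% CO2. After the CCF4 read, CellTiter-Glo was added; ATP luminescence was read after 30 min at room temperature.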

[6] = target: Cellular tumor antigen p53 (Homo sapiens) (UniProt P04637); assay: TOX21_p53_BLA_p2_ratio: Tox21 HCT-116 p53 Agonism Beta-lactamase Assay, Ratio, Phase 2 (AID 2283592)
Chain of Cellular tumor antigen p53 (Homo sapiens) (P04637 whole entry, looked up): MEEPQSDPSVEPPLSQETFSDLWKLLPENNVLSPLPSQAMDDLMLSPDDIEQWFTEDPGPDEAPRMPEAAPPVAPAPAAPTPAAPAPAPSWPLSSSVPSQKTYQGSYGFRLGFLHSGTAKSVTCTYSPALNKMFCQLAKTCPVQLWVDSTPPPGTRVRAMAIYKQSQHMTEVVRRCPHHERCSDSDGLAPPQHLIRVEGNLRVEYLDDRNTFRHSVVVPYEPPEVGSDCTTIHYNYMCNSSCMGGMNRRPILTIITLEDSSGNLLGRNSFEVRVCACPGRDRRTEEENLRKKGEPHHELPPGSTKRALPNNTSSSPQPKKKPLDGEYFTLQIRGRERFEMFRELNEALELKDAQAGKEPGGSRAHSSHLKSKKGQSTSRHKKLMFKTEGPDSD
Summary of the method: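 DMSO-normalized, positive-direction endpoint derived from the 460 nm/530 nm FRET ratio in HCT116 p53 beta-lactamase reporter cells exposed 16 h at 37C and loaded with CCF4-AM for 2 h.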

[7] = target: Cellular tumor antigen p53 (Homo sapiens) (UniProt P04637); assay: TOX21_p53_BLA_p3_ratio: Tox21 HCT-116 p53 Agonism Beta-lactamase Assay, Ratio, Phase 3 (AID 2283596)
Summary of the method: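 Cells were seeded at 4000/well, rested 5 h at 37C, then dosed with DMSO compound solutions (217-fold dilution) for 16 h. CCF4-AM substrate was loaded for 2 h at room temperature, and the 460/530 nm emission ratio was fitted for gain of signal versus DMSO.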

[8] = target: Cellular tumor antigen p53 (Homo sapiens) (UniProt P04637); assay: TOX21_p53_BLA_p5_ratio: Tox21 HCT-116 p53 Agonism Beta-lactamase Assay, Ratio, Phase 5 (AID 2283599)
Summary of the method: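 HCT-116 cells carrying a p53-inducible beta-lactamase reporter were seeded at 4000 cells/well and dosed after 5 h with compound in DMSO (217-fold dilution). After 16 h at 37C, CCF4-AM substrate was added for 2 h, and the 460/530 nm emission ratio was scored as gain-of-signal versus DMSO.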

[9] = TOX21_p53_BLA_p5_viability: Viability Assessment in the Tox21 HCT-116 p53 Agonism Beta-lactamase Assay, Phase 5 (AID 2283600)
Summary of the method: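 Here cell health was gauged by ATP levels in wells holding 4000 cells, each treated 16 h with DMSO-delivered compounds at 217-fold dilution; reduced luminescence marked toxicity.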

[10] = target: Cellular tumor antigen p53 (Homo sapiens) (UniProt P04637); assay: TOX21_p53_BLA_p4_ratio: Tox21 HCT-116 p53 Agonism Beta-lactamase Assay, Ratio, Phase 4 (AID 2283601)
Summary of the method: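 HCT116 cells carrying an inducible beta-lactamase reporter were plated at 4000 cells/well, rested 5 h, then exposed to compounds in DMSO (217-fold dilution) for 16 h at 37C. CCF4-AM substrate was loaded 2 h at room temperature; 460/530 nm emission ratio scored gain-of-signal versus DMSO.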

[11] = target: bovine Estrogen Receptor (ER), ESR1 (gene 407238) (UniProt P49884); assay: NVS_NR_bER: NovaScreen (NVS) Nuclear Receptor Binding Assay for bovine Estrogen Receptor (ER) (AID 2283345);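 also: actives lower the bound radioligand count which means they displace the ER ligand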
Chain of bovine Estrogen Receptor (ER), ESR1 (gene 407238) (P49884 whole entry, looked up): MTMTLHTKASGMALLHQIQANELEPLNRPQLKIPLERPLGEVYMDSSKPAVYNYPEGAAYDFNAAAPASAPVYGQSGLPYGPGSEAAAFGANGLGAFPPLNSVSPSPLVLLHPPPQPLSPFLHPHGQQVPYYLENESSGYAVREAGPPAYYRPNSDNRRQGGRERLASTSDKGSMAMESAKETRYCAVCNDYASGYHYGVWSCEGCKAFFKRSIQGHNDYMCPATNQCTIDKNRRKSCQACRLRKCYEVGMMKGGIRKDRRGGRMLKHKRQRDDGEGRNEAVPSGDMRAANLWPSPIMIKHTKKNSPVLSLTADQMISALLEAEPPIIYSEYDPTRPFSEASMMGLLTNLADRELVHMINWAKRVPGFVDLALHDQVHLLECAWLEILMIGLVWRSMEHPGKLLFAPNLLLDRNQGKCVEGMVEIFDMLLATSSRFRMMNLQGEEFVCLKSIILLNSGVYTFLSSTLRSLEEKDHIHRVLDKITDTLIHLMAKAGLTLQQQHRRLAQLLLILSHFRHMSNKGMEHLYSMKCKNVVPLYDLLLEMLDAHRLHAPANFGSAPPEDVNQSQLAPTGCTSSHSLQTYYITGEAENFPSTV
Summary of the method: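 Scintillation counting of displaced radioligand gave the readout; bovine uterine membrane extract supplied the receptor. Measured 18 h post-dose, normalized to DMSO baseline. Single 25 uM duplicate screen preceded concentration-response follow-up.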

[12] = target: Estrogen receptor (Homo sapiens) (UniProt P03372); assay: NVS_NR_hER: NovaScreen (NVS) Nuclear Receptor Binding Assay for human Estrogen Receptor (ER) (AID 2283348)
Chain of Estrogen receptor (Homo sapiens) (P03372 whole entry, looked up): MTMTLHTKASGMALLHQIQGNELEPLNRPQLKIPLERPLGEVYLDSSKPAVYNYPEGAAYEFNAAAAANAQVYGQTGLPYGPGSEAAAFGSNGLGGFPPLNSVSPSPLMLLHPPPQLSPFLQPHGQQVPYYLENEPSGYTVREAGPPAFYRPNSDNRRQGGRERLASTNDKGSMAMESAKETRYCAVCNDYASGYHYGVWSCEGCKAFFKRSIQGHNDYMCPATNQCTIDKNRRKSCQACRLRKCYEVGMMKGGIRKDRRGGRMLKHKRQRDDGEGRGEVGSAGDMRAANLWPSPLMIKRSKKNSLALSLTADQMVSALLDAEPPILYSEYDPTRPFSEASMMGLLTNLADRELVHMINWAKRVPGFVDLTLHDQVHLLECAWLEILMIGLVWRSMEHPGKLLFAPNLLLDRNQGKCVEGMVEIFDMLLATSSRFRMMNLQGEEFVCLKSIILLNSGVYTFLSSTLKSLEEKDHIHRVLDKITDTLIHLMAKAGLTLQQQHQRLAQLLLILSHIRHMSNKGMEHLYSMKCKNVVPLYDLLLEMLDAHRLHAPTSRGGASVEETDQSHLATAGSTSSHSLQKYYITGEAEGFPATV
Summary of the method: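 Radiodetection of ligand displacement in a lysate-based, cell-free format using MCF7 extracts, read at 18 hours. Duplicate 25 uM primary testing, then concentration series for actives.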

[13] = read-out: Interleukin-8 (IL8), CXCL8 (gene 3576); assay: BSK_3C_IL8: BioMAP Diversity Plus: 3C Assay for Interleukin-8 (IL8) Biomarker Activity (AID 2283020; active = hit-call score of the fitted dose curve at least 0.9, where 1 is the maximum; inactive = score below 0.9); conditions: primary human endothelial cells (HUVEC); actives raise or lower the signal
Summary of the method: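 Endothelial primary cells of human umbilical vein origin are dosed with chemical; after 24 h the IL-8 biomarker is measured by ELISA, and concentration–response is fitted in both directions versus DMSO.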

[14] = read-out: Thrombomodulin, THBD (gene 7056); assay: BSK_3C_Thrombomodulin: BioMAP Diversity Plus: 3C Assay for Thrombomodulin Biomarker Activity (AID 2283029; active = hit-call score of the fitted dose curve at least 0.9, where 1 is the maximum; inactive = score below 0.9); conditions: primary human endothelial cells (HUVEC); actives raise or lower the signal
Summary of the method: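 Endothelial cells from umbilical vein are dosed with test chemical and incubated 24 h. Thrombomodulin is then quantified by ELISA, with DMSO serving as negative control and activity baseline.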

[15] = read-out: Vascular cell adhesion molecule 1 (VCAM1), VCAM1 (gene 7412); assay: BSK_CASM3C_VCAM1: BioMAP Diversity Plus: CASM3C Assay for Vascular cell adhesion molecule 1 (VCAM1) Biomarker Activity (AID 2283055; active = hit-call score of the fitted dose curve at least 0.9, where 1 is the maximum; inactive = score below 0.9;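 also: VCAM-1 protein level quantified by ELISA on the cells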); conditions: primary human coronary artery smooth muscle cells; actives raise or lower the signal
CD40, CD40 (gene 958) = assay: BSK_SAg_CD40: BioMAP Diversity Plus: SAg Assay for CD40 Biomarker Activity (AID 2283088; active = hit-call score of the fitted dose curve at least 0.9, where 1 is the maximum; inactive = score below 0.9); conditions: primary human HUVEC with PBMC; actives raise or lower the signal
Summary of the method: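 Endpoint derived by fitting increases or decreases versus DMSO controls. CD40 is detected by fluorescence ELISA in a human vascular co-culture of endothelium and PBMC at 24 h.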

[16] = TOX21_p53_BLA_p4_viability: Viability Assessment in the Tox21 HCT-116 p53 Agonism Beta-lactamase Assay, Phase 4 (AID 2283597);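 also: hits lower the luminescence signal meaning cytotoxicity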
Summary of the method: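 In this multiplexed secondary endpoint, HCT116 cells (4000 per well, compound at 5 h, 16 h treatment) received CellTiter-Glo after the beta-lactamase read. Luminescence after 30 min RT reflects ATP, and falling signal marks cytotoxicity.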

[17] = CCTE_Harrill_HTTr_Viability_MCF7: CCTE's 6-hour Cell Viability Assessment for the High-Throughput Transcriptomics (HTTr) Platform, in MCF-7 cells cultured in DMEM + 10% fetal bovine serum, Harrill Lab (AID 2284010; active = hit-call score of the fitted dose curve at least 0.9, where 1 is the maximum; inactive = score below 0.9)
Summary of the method: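 Read-out is propidium iodide gain of signal by high-content imaging, reflecting membrane integrity loss. Measurements are taken 6 h after dosing, eight concentrations per chemical, with DMSO serving as baseline for bidirectional curve fitting.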

[18] = CCTE_Harrill_HTTr_Apoptosis_MCF7: CCTE's 6-hour Apoptosis Assessment for the High-Throughput Transcriptomics (HTTr) Platform, in MCF-7 cells cultured in DMEM + 10% fetal bovine serum, Harrill Lab (AID 2284011; active = hit-call score of the fitted dose curve at least 0.9, where 1 is the maximum; inactive = score below 0.9)
Summary of the method: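 Apoptosis in MCF-7 cells grown in DMEM with 10% fetal bovine serum was scored after a six hour exposure by high content imaging of caspase-3/7 activation (CellEvent Caspase 3/7 Green), with DMSO serving as negative control and baseline.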

[19] = TOX21_p53_BLA_p3_viability: Viability Assessment in the Tox21 HCT-116 p53 Agonism Beta-lactamase Assay, Phase 3 (AID 2283593);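 also: cells exposed to compound for 16 h before reading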
Summary of the method: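 HCT-116 cells (4000/well) rested 5 h at 37C, then got DMSO compounds by pin tool (217-fold dilution) for 16 h at 37C, 5% CO2. After the bla read, CellTiter-Glo was added and luminescence read at 30 min, room temperature.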

Measured: AC50

COc1ccccc1OCC(O)CO (stereo not given)
inactive: [1] | [2] | [3] | [4] | [5] | [6] | [7] | [8] | [9] | [10]

CC(C)(C)C(=O)C(=O)O
inactive: [11] | [12] | [6] | [8] | [9] | [10]

COc1ccc(C(=O)c2ccccc2O)c(O)c1
inactive: [13] | [14] | CD40, CD40 (gene 958) | [6] | [7] | [16] | [8] | [9] | [10] | [17] | [18]
active: [13] 7.28 µM | [15] 13.4 µM and 3.97 µM | CD40, CD40 (gene 958) 29.9 µM

C1CN(CCOCCN2CCOCC2)CCO1
inactive: [13] | [14] | [15] | CD40, CD40 (gene 958) | [5] | [7]
active: [13] 9.48 µM

CC(=O)CC(=O)OC(C)(C)C
inactive: [11] | [12] | [5] | [6] | [19] | [7] | [16] | [8] | [10]

Oc1ccc(Oc2ccccc2)cc1
active: [11] 11 µM | [12] 6.92 µM | [6] 45 µM
not listed: [9] | [13] | [14] | [15] | CD40, CD40 (gene 958) | [17] | [18]
inactive: all other assays above

CCC[Si](OC(C)=O)(OC(C)=O)OC(C)=O
inactive: [13] | [14] | [15] | CD40, CD40 (gene 958)

CC(C)C1OCCN1CCOC(=O)NCCCCCCNC(=O)OCCN1CCOC1C(C)C (stereo not given)
inactive: [13] | [14] | [15] | CD40, CD40 (gene 958) | [5] | [6] | [19] | [16] | [8] | [10]

COc1ccccc1Oc1c(NS(=O)(=O)c2ccc(C(C)(C)C)cc2)nc(-c2ncccn2)nc1OCCO
active: [15] 10 µM | CD40, CD40 (gene 958) 20 µM
inactive: [13] | [14] | [15] | CD40, CD40 (gene 958) | [5] | [6] | [19] | [8] | [17] | [18]
